Activity calls are given as the source filed them. The calls were made as follows: active = hit-call score of the fitted dose curve at least 0.9, where 1 is the maximum; inconclusive = response in the unintended direction; inactive = score below 0.9.
The compounds below were run against Estrogen receptor beta (Homo sapiens) (UniProt Q92731) (assay: OT_ER_ERbERb_1440: Odyssey Thera (OT) 24-hour HEK293T Protein-Complementation Assay for Estrogen Receptor-beta/-beta Homodimer (AID 2283380);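 also: scored as signal increase over DMSO baseline for both agonists and antagonists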).
Sequence of Estrogen receptor beta (Homo sapiens) (Q92731 whole entry, looked up, the tested form may be a part): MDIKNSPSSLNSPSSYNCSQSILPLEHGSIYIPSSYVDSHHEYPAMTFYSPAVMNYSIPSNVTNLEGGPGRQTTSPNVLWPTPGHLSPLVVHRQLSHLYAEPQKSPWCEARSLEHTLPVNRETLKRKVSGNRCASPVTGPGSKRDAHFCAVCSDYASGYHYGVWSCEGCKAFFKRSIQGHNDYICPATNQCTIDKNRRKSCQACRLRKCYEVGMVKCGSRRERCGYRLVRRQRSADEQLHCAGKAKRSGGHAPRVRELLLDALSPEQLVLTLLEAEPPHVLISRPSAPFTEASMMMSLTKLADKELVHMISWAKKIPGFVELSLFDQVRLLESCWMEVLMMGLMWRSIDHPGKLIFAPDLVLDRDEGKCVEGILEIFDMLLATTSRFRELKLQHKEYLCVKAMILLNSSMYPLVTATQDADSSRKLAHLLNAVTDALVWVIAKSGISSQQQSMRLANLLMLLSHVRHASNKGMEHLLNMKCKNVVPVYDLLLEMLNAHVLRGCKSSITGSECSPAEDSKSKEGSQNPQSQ
Method: OT_ER_ERbERb_1440 is a cell-based assay that uses HEK293T, a human kidney cell line, with measurements taken at 24 hours after chemical dosing in a 384-well plate.OT_ER_ERbERb_1440 is one of one assay component(s) measured or calculated from the OT_ER_ERbERb_1440 assay. It is designed to make measurements of protein fragment complementation, a form of binding reporter, as detected with fluorescence intensity signals by Protein-fragment Complementation technology.Data from the assay component OT_ER_ERbERb_1440 was analyzed into 1 assay endpoint. This assay endpoint, OT_ER_ERbERb_1440, was analyzed in the positive analysis fitting direction relative to DMSO as the negative control and baseline of activity. Using a type of binding reporter, measures of receptor for gain-of-signal activity can be used to understand the binding at the pathway-level as they relate to the gene ESR2. Furthermore, this assay endpoint can be referred to as a primary readout, because the performed assay has only produced 1 assay endpoint. To generalize the intended target to other relatable targets, this assay endpoint is annotated to the nuclear receptor intended target family, where the subfamily is steroidal.
Protein-fragment complementation assay, or PCA, is a method for the identification and quantification of protein-protein interactions. In the PCA, the proteins of interest ("bait" and "prey") are each covalently linked to fragments of a third protein (e.g. DHFR, which acts as a "reporter"). Interaction between the bait and the prey proteins brings the fragments of the reporter protein in close proximity to allow them to form a functional reporter protein whose activity can be measured. The OT ER beta / ER beta assay is a homodimer PCA of the ligand binding domain (LBD; amino acids 310-547) of human ER beta stably expressed in HEK293T cells. […] Cells are fixed in 4 percent formaldehyde and stained with Draq5 (BioStatus) to identify cells prior to signal detection. Fluorescent signal in the basal state of the assay is very low and is primarily punctuate and cytoplasmic. Modulation of this assay is quantified as an increase in mean fluorescence intensity in the nucleus (for agonists) or in the nucleus and cytoplasm (antagonists) relative to vehicle controls, and can be quantified on a high content imaging device or a laser scanning cytometer. The latter instrument is favored for this assay because of the rapid mode of data acquisition, the ability to acquire data from the entire cell population in a well (as opposed to a fraction of the well on the high content devices) and the larger dynamic range typically achieved with this instrument. To assess sensitivity of the ER beta/ER beta LBD assay to ligand, cells were treated with the ER agonist 17- beta-estradiol (E2) in 10-point concentration- response format for 24 hours and monitored response on a laser scanning plate cytometer (Acumen eX3; TTP Lab Tech).
With `COC(=O)c1c(Cl)c(Cl)c(C(=O)OC)c(Cl)c1Cl` the outcome was “inactive”. In the case of `Cc1[nH]cnc1C[C@H]1CCc2c(C)c3ccccc3n2C1=O`, the outcome is reported as “inactive”. For `O=C1CCCCCN1`, the outcome was “inactive”. `Cn1c(=O)cc(Oc2ccc(F)cc2F)c2cnc(NCC(C)(C)O)nc21` was tested, and the outcome was “inactive”. With `CC[C@H]1OC(=O)[C@H](C)[C@@H](O[C@H]2C[C@@](C)(OC)[C@@H](O)[C@H](C)O2)[C@H](C)[C@@H](O[C@@H]2O[C@H](C)C[C@H](N(C)C)[C@H]2O)[C@](C)(O)C[C@@H](C)C(=O)[C@H](C)[C@@H](O)[C@]1(C)O` the outcome was “inactive”. For `CCn1nc(Cc2ccccc2)cc1C1CCN(C[C@H]2C[C@H](N(C)[C@@H](C(=O)O)C(C)C)C[C@@H]2c2cccc(F)c2)CC1`, the outcome was “inactive”. In the case of `On1ccccc1=S`, the outcome is reported as “inactive”. In the case of `CC(C)(O)c1coc(S(=O)(=O)NC(=O)Nc2c3c(cc4c2CCC4)CCC3)c1`, the outcome is reported as “inactive”. In the case of `CCc1cc(SCc2sc(-c3ccc(C(F)(F)F)cc3)nc2CN2CCN(c3ccc(OC)cc3)CC2)ccc1OCC(=O)O`, the outcome is reported as “inactive”. `COC(=O)c1ccccc1O` was tested, and the outcome was “inactive”. With `CC(C)CCO` the outcome was “inactive”. With `Nc1cccc(N)c1` the outcome was “inactive”. For `CCCC(=O)OCC`, the outcome was “inactive”. For `COC(=O)CC(=O)OC`, the outcome was “inactive”. With `Nc1nc2ncc(CNc3ccc(C(=O)N[C@@H](CCC(=O)O)C(=O)O)cc3)nc2c(=O)[nH]1` the outcome was “inactive”. In the case of `C1=CCCC=CCCC=CCC1`, the outcome is reported as “inactive”. `CCN(C(=O)c1cc(C)cc(OC[C@H](C)Nc2ccncc2)c1)C(C)C` was tested, and the outcome was “inactive”. In the case of `COc1ccc(/C=C/S(=O)(=O)NC(=O)c2ccc(C)cc2Cl)cc1`, the outcome is reported as “inactive”. With `Fc1ccccc1[C@@H](F)COC1CCC(Nc2ncnc3[nH]ncc23)CC1` (stereo not given in full) the outcome was “inactive”. For `CN(C)c1ccc(Cc2ccc(N(C)C)cc2)cc1`, the outcome was “inactive”. For `CCOc1cccc(-n2cc(C(=O)N3CCN(c4cc(C(=O)O)c5ccccc5c4)CC3)nc2-c2ccc(C)cc2)c1`, the outcome was “inactive”. In the case of `Cc1c(-c2cccnc2)c2ccccc2n1CCCCC(=O)O`, the outcome is reported as “inactive”. For `Cc1ccc(O)cc1`, the outcome was “inactive”. `CC(O)CN(CCN(CC(C)O)CC(C)O)CC(C)O` (stereo not given) was tested, and the outcome was “inactive”. For `O=C(O)c1cc(N=Nc2ccc(S(=O)(=O)Nc3ccccn3)cc2)ccc1O`, the outcome was “inactive”. In the case of `CCOCCOCCOCCO`, the outcome is reported as “inactive”. In the case of `CCNc1ccccc1`, the outcome is reported as “inactive”. With `COCCOc1cc2cc(C(=O)NC3CCN(C(C)C)CC3)n(CC(=O)Nc3ccc(Cl)cn3)c2cn1` the AC50 was 58 µM (active). For `CC(C)=CCCC(C)=CC=O`, the outcome was “inactive”. For `CCOC(=O)CC(CC(=O)OCC)(OC(C)=O)C(=O)OCC`, the outcome was “inactive”. In the case of `O=C1CCC(N2C(=O)c3ccccc3C2=O)C(=O)N1` (stereo not given), the outcome is reported as “inactive”. With `O=C1OC(=O)C2C3C=CC(C3)C12` (stereo not given) the outcome was “inactive”. `O=c1n(CC2CO2)c(=O)n(CC2CO2)c(=O)n1CC1CO1` (stereo not given) was tested, and the outcome was “inactive”. With `CC(C)CC(C)(O)C#CC(C)(O)CC(C)C` (stereo not given) the outcome was “inactive”. With `CC[C@H](C)C(=O)O[C@H]1C[C@@H](C)C=C2C=C[C@H](C)[C@H](CC[C@@H]3C[C@@H](O)CC(=O)O3)[C@H]21` the outcome was “inactive”. With `CC/C(=C\C(=N/O)C(N)=O)C(C)[N+](=O)[O-]` (stereo not given) the outcome was “inactive”. For `C=CCCCCCCCCC(=O)O`, the outcome was “inactive”. `C1N2CN3CN1CN(C2)C3` was tested, and the outcome was “inactive”. For `O=C(NS(=O)(=O)/C=C/c1ccccc1)c1ccc(F)cc1Cl`, the outcome was “inactive”. In the case of `CC[C@H]1CC[C@H](NCc2cc3c(cc2OC)[C@H]2C[C@H]2C(=O)N3C)[C@H](c2ccccc2)N1`, the outcome is reported as “inactive”.

Reference: PubChem BioAssay (EPA / NIEHS)
